From PubChem BioAssay come the findings set out here.

Activity calls are given as the source filed them. Unless noted, no rule for the calls is given here.

In assay [1] the test system is Wnt5a (protein binding on small-molecule microarray). The assay can be described thus: Wnt5a binders on small-molecule microarray, primary screen, biophysical, 635/667 nm fluorescence (AID 1142).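 Also: fluorescence read at 667 nm with signal to noise per printed feature.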 Conditions: 635 nm fluorescence, higher = more signal.
The nature of assay [2]: cell viability in Huh7 cells, primary screen, cytotoxicity control for HCV replication inhibitor project, CellTiter-Glo luminescence, basal, 48 h (AID 1143).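 Also: Huh7 hepatoma cells carrying a hepatitis C replication reporter with no stimulus; test concentration not given here.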 Particulars: Huh7 HCV replicon, higher = more signal, called active from +8 up or from −8 down.
Assay [3] can be described thus: P. aeruginosa biofilm formation inhibitors, primary screen, PAO1 strain, BacTiter-Glo luminescence, LB-PBS (AID 1144). Conditions: 12 h, higher = more signal.
The nature of assay [4]: CREB reporter modulators without forskolin, primary screen, cell-based, PC12, CRE-LacZ reporter, unstimulated (AID 1145). Particulars: no forskolin, luminescence, 4.5 h, higher = more signal, called active from +8 up or from −8 down.
Assay [5] is described as follows: CREB reporter modulators under forskolin, primary screen, cell-based, PC12, CRE-LacZ reporter, forskolin-stimulated (AID 1146).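 Also: PC12 cells with 6xCRE LacZ reporter stimulated by forskolin 10 µM; beta-galactosidase reporter signal reflecting CREB driven transcription.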 Conditions: luminescence, 4.5 h, higher = more signal, called active from +8 up or from −8 down.
Assay [6] deals with Streptavidin (Streptomyces avidinii) (UniProt P22629). The assay is described as follows: streptavidin binders on small-molecule microarray, primary screen, artefact control for SMM compound annotation, biophysical, 635/667 nm fluorescence (AID 1147).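 Also: signal reflects streptavidin binding to arrayed compounds as a control protein.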 Conditions: streptavidin binding, higher = more signal.
Chain of Streptavidin (Streptomyces avidinii) (P22629 whole entry, looked up): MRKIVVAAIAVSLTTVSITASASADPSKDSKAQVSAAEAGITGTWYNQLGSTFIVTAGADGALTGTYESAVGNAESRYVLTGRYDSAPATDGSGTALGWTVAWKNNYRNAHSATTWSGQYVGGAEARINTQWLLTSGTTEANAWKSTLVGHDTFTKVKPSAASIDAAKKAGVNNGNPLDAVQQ
Assay [7] can be described thus: small-molecule binders of probe aInhba, primary screen, biochemical, small-molecule microarray, 635/667 nm fluorescence (AID 1148).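 Also: score merges 667nm spot fluorescence with signal-to-noise for antibody binding to printed compounds.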 Particulars: higher = more signal.
Assay [8] has as its target Torsin-1A (Homo sapiens) (UniProt O14656). The assay is described as follows: torsin A binders from cell lysate, primary screen, small-molecule microarray, wild-type, 635/667 nm (AID 1149). Particulars: COS7 hTOR1A-WT lysate, 635 nm fluorescence, higher = more signal.
Assay [9] shares this target. The assay is described as follows: small-molecule binders of mutant TOR1A in lysate, primary screen, cell lysate, small-molecule microarray, COS7 lysate, 635/667 nm fluorescence (AID 1150).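 Also: score pools 667 nm emission and signal to noise measuring lysate protein binding.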 Conditions: COS7 hTOR1A mutant lysate, 635 nm fluorescence, higher = more signal.
Assay [10] has as its system Sonic hedgehog protein (Shh). The assay can be described thus: small-molecule binders of Shh protein, primary screen, biochemical, small-molecule microarray, 635/667 nm fluorescence (AID 1151).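 Also: Shh protein binding to compounds spotted on small-molecule microarray slides; score combines spot fluorescence intensity with signal-to-noise across triplicate slides.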 Particulars: small-molecule microarray binding, 635 nm fluorescence; higher = more signal.
Assay [11] in a line: E. coli DRC41 culture turbidity changes, primary screen, E. coli filamentation inducer project, strain DRC41, OD650, 48 h (AID 1152).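 Also: E. coli MC1000 strain DRC41 lacking acrAB efflux pump and sulA.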 Conditions: E. coli DRC41 (acrAB sulA), higher = more signal, called active from +8 up or from −8 down.
Assay [12] in a line: small-molecule binders of probe aLefty1, primary screen, biochemical, small-molecule microarray, 635/667 nm fluorescence (AID 1153).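 Also: score merges spot fluorescence with signal-to-noise ratio from the scanned slide images.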 Particulars: higher = more signal.
A short description of assay [13]: PSAC antagonists in infected red cells, primary screen, cell-based, P. falciparum Indochina, OD700, 1 h (AID 1154). Conditions: P. falciparum Indochina infected RBC osmotic lysis, higher = more signal, called active from +8 up or from −8 down.
Assay [14] is described as follows: PSAC antagonists in infected red cells, primary screen, cell-based, P. falciparum Indochina, OD700, 2 h (AID 1155).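 Also: lysis reports solute entry through the parasite surface anion channel PSAC; channel blockers reduce lysis of infected cells.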 Conditions: P. falciparum Indochina infected erythrocytes, osmotic lysis OD700; higher = more signal, called active from +8 up or from −8 down.
A short description of assay [15]: osmotic lysis modulators in infected erythrocytes, primary screen, PSAC antagonist project, cell-based, P. falciparum Indochina, OD700, 3 h (AID 1156). Conditions: higher = more signal, called active from +8 up or from −8 down.
Assay [16] is described as follows: PSAC antagonists in infected red cells, primary screen, cell-based, P. falciparum Indochina, OD700, 18 h (AID 1157). Conditions: P. falciparum Indochina infected erythrocytes, osmotic lysis OD700, 18 h; higher = more signal, called active from +8 up or from −8 down.
The nature of assay [17]: modulators of S6 phosphorylation in cells, primary screen, cell-based, A549, cytoblot, luminescence, serum-stimulated (AID 1158).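 Also: serum-stimulated A549 lung adenocarcinoma cells; signal is phosphorylated S6 detected by cytoblot immunostaining with HRP secondary.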 Conditions: A549 phospho-S6 cytoblot, 5 h, higher = more signal.
Assay [18] has as its target NADPH oxidase 2 (Homo sapiens) (UniProt P04839). The assay can be described thus: NOX2-dependent H2O2 signal modulators, primary screen, NOX inhibitor project, cell-based, HEK293-NOX2, PMA-stimulated, Amplex Red fluorescence (AID 1159). Also: test concentration not given here. Particulars: 45 min, higher = more signal, called active from +8 up or from −8 down.
Assay [19] deals with NADPH oxidase 4 (Homo sapiens) (UniProt Q9NPH5). The assay is described as follows: NOX4-dependent H2O2 signal modulators, primary screen, NOX inhibitor project, cell-based, HEK293-NOX4, tetracycline-induced, Amplex Red fluorescence (AID 1160). Particulars: 45 min, higher = more signal, called active from +8 up or from −8 down.
Chain of NADPH oxidase 4 (Homo sapiens) (Q9NPH5 whole entry, looked up): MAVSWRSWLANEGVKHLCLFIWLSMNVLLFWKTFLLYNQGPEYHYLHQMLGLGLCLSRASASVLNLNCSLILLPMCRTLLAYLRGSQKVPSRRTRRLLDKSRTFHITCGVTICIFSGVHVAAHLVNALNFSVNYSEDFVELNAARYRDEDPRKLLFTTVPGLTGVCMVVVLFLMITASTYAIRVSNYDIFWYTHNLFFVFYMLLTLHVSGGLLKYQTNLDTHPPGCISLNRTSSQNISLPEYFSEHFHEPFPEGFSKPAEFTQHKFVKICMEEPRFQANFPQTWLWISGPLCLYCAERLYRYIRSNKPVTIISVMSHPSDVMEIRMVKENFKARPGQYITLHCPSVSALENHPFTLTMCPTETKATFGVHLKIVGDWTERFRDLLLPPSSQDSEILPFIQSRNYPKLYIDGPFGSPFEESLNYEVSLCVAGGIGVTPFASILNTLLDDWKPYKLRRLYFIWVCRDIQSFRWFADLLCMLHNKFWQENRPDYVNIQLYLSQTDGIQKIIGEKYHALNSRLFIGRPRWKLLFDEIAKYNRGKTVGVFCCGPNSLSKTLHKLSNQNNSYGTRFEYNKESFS
Assay [20] deals with NADPH oxidase 5 (Homo sapiens) (UniProt Q96PH1). The assay is described as follows: NOX5-dependent H2O2 signal modulators, primary screen, NOX inhibitor project, cell-based, HEK293-NOX5, Amplex Red fluorescence (AID 1161). Conditions: HEK293-NOX5, ionomycin, 45 min, higher = more signal.
Chain of NADPH oxidase 5 (Homo sapiens) (Q96PH1 whole entry, looked up): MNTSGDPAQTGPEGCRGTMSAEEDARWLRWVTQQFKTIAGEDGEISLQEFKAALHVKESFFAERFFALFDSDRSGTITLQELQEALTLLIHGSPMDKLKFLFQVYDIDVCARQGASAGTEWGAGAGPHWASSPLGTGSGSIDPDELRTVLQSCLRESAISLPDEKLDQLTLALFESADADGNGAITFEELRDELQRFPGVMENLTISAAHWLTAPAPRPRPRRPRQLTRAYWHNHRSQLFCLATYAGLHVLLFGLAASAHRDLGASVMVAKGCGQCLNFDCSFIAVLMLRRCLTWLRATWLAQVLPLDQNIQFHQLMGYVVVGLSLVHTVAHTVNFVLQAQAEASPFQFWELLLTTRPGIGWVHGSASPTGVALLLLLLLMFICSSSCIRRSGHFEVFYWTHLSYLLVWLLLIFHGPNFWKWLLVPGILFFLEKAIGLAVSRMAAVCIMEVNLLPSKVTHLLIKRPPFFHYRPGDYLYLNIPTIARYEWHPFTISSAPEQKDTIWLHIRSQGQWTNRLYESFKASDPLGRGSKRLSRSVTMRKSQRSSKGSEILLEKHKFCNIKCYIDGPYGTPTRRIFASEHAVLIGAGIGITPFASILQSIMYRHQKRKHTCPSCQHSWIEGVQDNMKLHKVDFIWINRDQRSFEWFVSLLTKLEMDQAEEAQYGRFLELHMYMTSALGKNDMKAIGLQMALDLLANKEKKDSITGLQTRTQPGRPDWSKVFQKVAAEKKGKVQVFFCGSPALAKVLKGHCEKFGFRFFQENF

Chain of NADPH oxidase 2 (Homo sapiens) (P04839 whole entry, looked up): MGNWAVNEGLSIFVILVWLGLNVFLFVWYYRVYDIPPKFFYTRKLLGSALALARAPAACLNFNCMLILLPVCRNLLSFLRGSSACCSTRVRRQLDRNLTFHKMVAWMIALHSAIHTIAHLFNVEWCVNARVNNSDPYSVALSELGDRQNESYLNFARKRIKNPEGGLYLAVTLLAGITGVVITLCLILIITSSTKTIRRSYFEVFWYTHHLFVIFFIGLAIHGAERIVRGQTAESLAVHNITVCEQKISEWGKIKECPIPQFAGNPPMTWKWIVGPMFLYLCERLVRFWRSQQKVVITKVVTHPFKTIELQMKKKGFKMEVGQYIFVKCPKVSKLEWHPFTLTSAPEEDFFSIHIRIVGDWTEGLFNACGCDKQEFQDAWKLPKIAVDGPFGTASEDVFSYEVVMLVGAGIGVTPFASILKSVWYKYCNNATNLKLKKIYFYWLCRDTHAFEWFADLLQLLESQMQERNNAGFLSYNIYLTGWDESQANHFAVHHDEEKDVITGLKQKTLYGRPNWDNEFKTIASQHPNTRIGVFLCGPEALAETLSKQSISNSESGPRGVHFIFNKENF
Chain of Torsin-1A (Homo sapiens) (O14656 whole entry, looked up): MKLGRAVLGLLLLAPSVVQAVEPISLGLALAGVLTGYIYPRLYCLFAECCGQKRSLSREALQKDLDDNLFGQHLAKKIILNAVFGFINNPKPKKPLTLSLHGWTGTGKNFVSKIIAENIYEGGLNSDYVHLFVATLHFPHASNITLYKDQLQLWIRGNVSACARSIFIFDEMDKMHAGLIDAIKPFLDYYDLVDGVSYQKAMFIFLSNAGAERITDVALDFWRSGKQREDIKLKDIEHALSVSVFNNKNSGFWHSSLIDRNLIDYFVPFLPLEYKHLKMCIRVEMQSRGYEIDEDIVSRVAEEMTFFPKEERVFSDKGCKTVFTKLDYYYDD

For `CN(C)CCCCCCNC(=O)[C@@H]1C[C@@H]2C(=O)N3CCC[C@H]3C(=O)N2[C@@H]1c1cccc(OCCO)c1`, the composite z-score is 0.697 in [1]; 0.656 in assay [6]; 1.06 in [7]; 1.99 in the assay with Torsin-1A (Homo sapiens) [8]; 1.43 in the assay with Torsin-1A (Homo sapiens) [9]; 1.54 in assay [10]. This compound came in with a composite z-score in [12] of 0.0231. The z-score in assay [2] is -0.0705 (inactive); in assay [3], 0.15 (inactive); in assay [4], 0.151 (inactive); in assay [5], 0.766 (inactive); in [11], -0.305 (inactive); in [13], 3.6 (inactive). In addition, the z-score in [14] is 0.456 (inactive); in [15] it was 0.77 (inactive); in assay [16] it was 0.448 (inactive); in assay [17], -0.701; in assay [18], 1.03 (inactive); in assay [19], -0.884 (inactive). The z-score in [20] amounted to 0.837.
`C=CCOC(=O)[C@@H]1[C@H]2C(=O)O[C@H](c3ccccc3)[C@H](c3ccccc3)N2[C@H](c2ccc(OCCOC(=O)[C@@H]3C[C@@H]4C(=O)N[C@@H](CCCC[N+](C)(C)C)C(=O)N4[C@@H]3c3ccc(O)cc3)cc2)[C@@]12C(=O)Nc1ccc(I)cc12`: the composite z-score was 0.865 in assay [1]; -0.111 in [6]; 0.0665 in [7]; 1.22 in the assay with Torsin-1A (Homo sapiens) [8]; 0.781 in the assay with Torsin-1A (Homo sapiens) [9]; 1.83 in assay [10]. Besides, the composite z-score in assay [12] is 0.668. The z-score is -0.731 (inactive) in assay [2]; -1.37 (inactive) in assay [3]; -1.35 (inactive) in [4]; 0.206 (inactive) in assay [5]; 0.0995 (inactive) in assay [11]; 0.321 (inactive) in assay [13]. Further, the z-score in assay [14] is 1.12 (inactive); in assay [15], 3.11 (inactive); in assay [16] it was 0.0802 (inactive); in [17], -1.27; in [18] it was 2.43 (inactive); in assay [19] it was 0.0539 (inactive). The same compound came in with a z-score in assay [20] of 0.718.
As to `CC(C)C(CO)N1C(=O)[C@@H]2C3C(=O)OCCC/C=C\[C@H]3OC23C=CCN(c2ccc4ccccc4c2)C(=O)[C@@H]13` (stereo not given in full), the composite z-score was -0.4 in [1]; -0.537 in assay [6]; -0.0695 in assay [7]; -1.83 in the assay with Torsin-1A (Homo sapiens) [8]; -0.801 with Torsin-1A (Homo sapiens) [9]; 0.41 in assay [10]. In addition, the composite z-score in [12] came out at 0.0533. The z-score in [2] was -0.567 (inactive); in assay [3] it was 1.09 (inactive); in [4], -0.761 (inactive); in assay [5], -0.137 (inactive); in assay [11], -0.546 (inactive); in assay [13], 1.03 (inactive). Further, the z-score in assay [14] was 0.36 (inactive); in [15], 0.204 (inactive); in assay [16], 0.478 (inactive); in assay [17] it was -0.428; in assay [18], 1.77 (inactive); in assay [19], 0.767 (inactive). This compound also yielded a z-score in [20] of 1.69.
With `C=CCN1C(=O)[C@]2(CCC(=O)OC(C)(C)C)N=C(c3ccc(OCCCO)cc3)O[C@@H]2c2ccccc21`, the composite z-score was 0.176 in assay [1]; 0.0475 in assay [6]; 0.0631 in assay [7]; -0.0806 with Torsin-1A (Homo sapiens) [8]; 0.19 with Torsin-1A (Homo sapiens) [9]; 1.71 in assay [10]. The compound further had a composite z-score in assay [12] of 0.576. Besides, the z-score was -3.67 (inactive) in [2]; -0.149 (inactive) in assay [3]; 0.124 (inactive) in assay [4]; -1.99 (inactive) in [5]; 0.736 (inactive) in assay [11]; 34.1 (active) in assay [13]. For the same compound, the z-score is 32.3 (active) in assay [14]; 2.29 (inactive) in assay [15]; 12.1 (active) in [16]; 0.708 in assay [17]; -2.67 (inactive) in [18]; 0.56 (inactive) in assay [19]. The z-score in [20] was -0.299.
Take `COCCOC(=O)N1C(=O)[C@@]2(c3cc(C#CC4=CCCCC4)ccc31)[C@H](c1ccccc1OCCO)N1[C@H](c3ccccc3)[C@H](c3ccccc3)OC(=O)[C@H]1[C@@H]2C(=O)NC[C@H](O)c1ccccc1`: the composite z-score is 0.6 in assay [1]; 0.423 in assay [6]; -0.0428 in assay [7]; 0.281 with Torsin-1A (Homo sapiens) [8]; 0.501 with Torsin-1A (Homo sapiens) [9]; 2.13 in assay [10]. For the same compound, the composite z-score in assay [12] was 0.457. The z-score in [2] was -4.97 (inactive); in [3] it was 0.819 (inactive); in assay [4], -0.329 (inactive); in assay [5] it was 0.083 (inactive); in [11], -0.801 (inactive); in assay [13], 1.34 (inactive). For the same compound, the z-score is 2.19 (inactive) in assay [14]; -1.61 (inactive) in [15]; 0.703 (inactive) in assay [16]; -0.0585 in assay [17]; 1.79 (inactive) in [18]; 0.529 (inactive) in [19]. The z-score in assay [20] worked out at 1.81.
Regarding `CCOC(=O)C1=C[C@@H](C(C)(C)C)N(S(=O)(=O)c2ccc(C)cc2)[C@H]1c1cccc2ccccc12`, the composite z-score in assay [1] is -0.219; in assay [6], 0.823; in assay [7] it was 0.0421; in the assay with Torsin-1A (Homo sapiens) [8], -0.331; with Torsin-1A (Homo sapiens) [9], 0.406; in assay [10] it was -0.165. This compound gave a composite z-score in assay [12] of 0.0927. The z-score in [2] was -4.9 (inactive); in assay [3], 0.873 (inactive); in assay [4], 1.14 (inactive); in [5], 0.705 (inactive); in assay [11], -1.11 (inactive); in assay [13] it was 0.564 (inactive). In addition, the z-score was 0.849 (inactive) in assay [14]; 0.31 (inactive) in [15]; 0.193 (inactive) in assay [16]; -0.674 in assay [17]; -0.527 (inactive) in [18]; 0.13 (inactive) in [19]. In addition, the z-score in [20] was determined as 0.139.
On to `CN(C)C(=O)[C@]1(Cc2ccccc2CN=[N+]=[N-])N=C(c2ccc(OCCCO)cc2)O[C@@H]1c1ccccc1`, for which the composite z-score is 0.682 in assay [1]; 0.792 in assay [6]; 0.111 in [7]; 0.178 with Torsin-1A (Homo sapiens) [8]; 0.729 in the assay with Torsin-1A (Homo sapiens) [9]; -0.18 in [10]. This compound also yielded a composite z-score in assay [12] of 0.457. Also, the z-score in assay [2] is -5.61 (inactive); in assay [3], -0.528 (inactive); in assay [4], 0.502 (inactive); in [5], -0.579 (inactive); in assay [11], -0.532 (inactive); in assay [13], 27.1 (active). Further, the z-score was 22.9 (active) in assay [14]; 1.76 (inactive) in [15]; 0.96 (inactive) in [16]; 1.87 in assay [17]; -4 (inactive) in [18]; -2.05 (inactive) in assay [19]. The compound also returned a z-score in assay [20] of -1.94.
Consider `C=C[C@H]1C(C(=O)OCC)=CC[C@@H](c2ccccc2)N1S(=O)(=O)c1ccc(C)cc1`, for which the composite z-score is 0.197 in [1]; 0.767 in assay [6]; 0.13 in [7]; 0.683 with Torsin-1A (Homo sapiens) [8]; 0.508 with Torsin-1A (Homo sapiens) [9]; 0.056 in [10]. In [12], this compound had a composite z-score of 0.457. Also, the z-score was -4.68 (inactive) in [2]; -0.376 (inactive) in [3]; -0.0137 (inactive) in assay [4]; 0.299 (inactive) in assay [5]; -1.11 (inactive) in assay [11]; 7.17 (inactive) in assay [13]. Moreover, the z-score in [14] is 1.56 (inactive); in assay [15] it was 0.43 (inactive); in assay [16] it was 0.509 (inactive); in [17] it was -0.518; in assay [18] it was 0.09 (inactive); in assay [19], -0.613 (inactive). Also, the z-score in assay [20] is 0.14.
